High-throughput results from PubChem BioAssay.
GLP-1R inv ag: qHTS of GLP-1 Receptor Inverse Agonists (Inhibition Mode); AID 624417, 2012; Potency, µM (doses to about 38.3 µM), most hits filed as inhibitors; Glucagon-like peptide 1 receptor (Homo sapiens), P43220; HEK293 GLP-1R CRE-luciferase, luminescence, 24 h; GLP-1R form is constitutively active; actives 1.6% (n = 410,000); note: nearly all actives have a fitted effect of over 55% in size
Target sequence (P43220 whole entry, looked up): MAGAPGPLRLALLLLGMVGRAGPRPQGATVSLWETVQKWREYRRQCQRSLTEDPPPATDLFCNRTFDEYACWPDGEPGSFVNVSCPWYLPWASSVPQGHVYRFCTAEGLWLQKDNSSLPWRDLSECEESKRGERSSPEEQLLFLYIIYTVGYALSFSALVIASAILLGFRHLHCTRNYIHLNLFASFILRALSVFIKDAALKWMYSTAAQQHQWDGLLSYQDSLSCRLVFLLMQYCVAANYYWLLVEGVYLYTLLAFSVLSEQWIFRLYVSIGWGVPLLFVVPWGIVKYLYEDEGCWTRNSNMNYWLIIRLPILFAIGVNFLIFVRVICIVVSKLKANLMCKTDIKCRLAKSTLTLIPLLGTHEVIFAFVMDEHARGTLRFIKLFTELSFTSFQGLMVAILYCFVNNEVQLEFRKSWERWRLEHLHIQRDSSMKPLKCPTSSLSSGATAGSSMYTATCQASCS
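HEK293 cells stably co-expressing constitutively active GLP-1R and a cAMP-responsive luciferase reporter were seeded in DMEM with 10% Nu serum, given compounds after 12 h, and incubated 24 h at 37 deg C. Luminescence was then read.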
ClpP mod: qHTS Assay for Activators of ClpP. ATP-dependent Clp protease proteolytic subunit (Bacillus subtilis (strain 168)), P80244. purified B. subtilis ClpP, FRET peptide cleavage, 20 min. Potency, µM (series often up to 57.5 µM). actives 1.9% (n = 340,000); active = well fitted falling curve with a large enough effect; inconclusive = small, poorly fitted or top-dose-only effect; inactive = no such curve, though single readings can be large or run the other way; note: the source files actives as falling curves though it sought activators and does not explain the sign; nearly all actives have a fitted effect of over 65% in size
Target sequence (P80244 whole entry, looked up): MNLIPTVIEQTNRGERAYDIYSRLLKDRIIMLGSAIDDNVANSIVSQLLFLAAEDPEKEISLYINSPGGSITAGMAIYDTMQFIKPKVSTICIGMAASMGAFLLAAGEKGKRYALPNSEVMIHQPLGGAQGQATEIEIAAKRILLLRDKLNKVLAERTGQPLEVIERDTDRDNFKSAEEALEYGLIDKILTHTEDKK
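Buffer: 100 mM Tris/HCl pH8, 100 mM KCl, 0.05% low protease BSA, 2.5% glycerol, 0.01% Tween-20. ClpP 10 microg/mL final; 20 min RT; delta FRET normalized to ADEP and DMSO controls.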
D3 antag: qHTS of D3 Dopamine Receptor Antagonist: qHTS; D(3) dopamine receptor (Homo sapiens), P35462; D3R cells, DiscoveRx beta-arrestin luminescence, antagonist mode; active compounds read low; max response, negative = inhibition, %; actives 2.5% (n = 360,000); AID 652054, 2013; in the data active = max response below about -50%; inconclusive = no clear call, values can overlap the other calls
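Cells plated overnight at 1500 cells/well, then exposed to library compounds with dopamine controls for 90 minutes at 37 degrees C. DiscoveRx reagent added for 30–60 minutes at room temperature; luminescence read, quantitative HTS format.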
HEK293 tox: qHTS of GLP-1 Receptor Inverse Agonists: Cytotox Screen. actives 0.13% (n = 410,000). AID 624418, 2012. HEK293 cAMP-luciferase reporter cells, luminescence, 24 h. Potency, µM (titrated, usually from 38.3 µM), hits mostly inhibitors;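 note: loss of luciferase light is scored as toxicity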
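To flag toxic compounds, the library was rerun on cells for 24 hr at 37 deg C and 5% CO2. Viability-linked luminescence was captured 12 min after adding luciferase detection reagent.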
GLP-1R agonist: qHTS of GLP-1 Receptor Agonists. Glucagon-like peptide 1 receptor (Homo sapiens), P43220. HEK293 GLP-1R CRE-luciferase, luminescence, 4-6 h; cells express a hypersensitive GLP-1R form. Potency, µM (series often up to 45.6 µM), most hits filed as activators. actives 0.007% (n = 380,000). AID 624172, 2012
DRD3 agonist: qHTS of D3 Dopamine Receptor Agonist: qHTS | D(3) dopamine receptor (Homo sapiens), P35462 | D3R DiscoveRx beta-arrestin cells, luminescence, 90 min | max activation, % | actives 0.58% (n = 410,000) | AID 652048, 2013; in the data active = max activation above about 30%
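Cells at 1500/well, incubated overnight, then treated with pinned compounds (dopamine as control) for 90 min at 37 degrees C. DiscoveRx reagent added for 30 - 60 minutes at room temperature; luminescence read.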
Hits are given with their value; – = inactive; ? = inconclusive; · = no result given; ! = not active in a repeat. Compounds with a hit are over-represented: about 5.7% of the library has one in this group of screens. Unless noted, calls come from the whole dose curve; as a rule, active = well fitted curve in the direction sought with a large enough effect; inconclusive = small, poorly fitted or top-dose-only effect, or another doubt; inactive = no such curve, though single readings can be large; an effect the other way counts as inactive or inconclusive.

SMILES | GLP-1R inv ag | ClpP mod | D3 antag | HEK293 tox | GLP-1R agonist | DRD3 agonist
O=C(COc1ccc(F)cc1)Nc1ccc(OCc2cc(=O)n3ccsc3n2)cc1 | – | – | · | – | – | –
O=C(Nc1cc(C(=O)N2CCCC2)ccc1N1CCCC1)c1ccccc1F | – | – | – | – | – | 61
Cc1cccc(C)c1NC(=O)C(c1ccccc1)n1c(=O)c(-c2cc3ccccc3[nH]2)nc2ccccc21 (configuration not stated) | ? | – | – | – | · | –
CS(=O)(=O)c1ccc([C@H](O)[C@H](CF)NC(=O)C(Cl)Cl)cc1 | · | · | · | · | – | ·
O=C(Nc1nc2n(n1)C(c1ccc(Cl)cc1)C=C(c1ccccc1)N2)c1ccco1 (configuration not stated) | – | – | · | – | · | –
CCOC(=O)C1=C(C)NC2=C(C(=O)CC(C)(C)C2)C1c1cccc(C)n1 (configuration not stated) | – | 32µM | – | – | – | –
CCc1cccc(NC(=O)CSc2ncc3c(n2)-c2ccc(Cl)cc2N(Cc2ccccc2)S3(=O)=O)c1 | – | ? | · | – | · | –
CC(C)NCC(O)c1ccc(O)c(O)c1 (configuration not stated) | – | – | – | – | ? | 39!
CC(=O)c1cccc(NC(=O)CSc2nc3c(=O)n(C)c(=O)n(C)c3n2C)c1 | – | – | · | – | · | –
Cc1ccc(C(=O)COC(=O)C(Cc2c[nH]c3ccccc23)NC(=O)c2ccc(C(C)(C)C)cc2)cc1 (configuration not stated) | ? | – | · | – | · | –
Cc1cccc(NC(=O)c2cccc(Cn3cc(Br)c([N+](=O)[O-])n3)c2)c1C | 10µM | ? | – | – | – | –
CC(=O)N1CCc2c(sc3c2c(=O)n(CCc2ccccc2)c(=O)n3Cc2ccccc2C)C1 | ? | – | · | – | – | –
Cc1ccc(N(C(=O)COc2ccccc2C)S(=O)(=O)c2ccc(Cl)cc2)cc1 | ? | 0.71µM | · | – | · | –
Cc1ccc(C2=Nn3c(COc4ccc(Cl)cc4)nnc3SC2CC(=O)O)cc1 (configuration not stated) | – | – | – | – | – | 32.5
Cc1ccc(-n2ncc3c(N4CCCC4)ncnc32)c(C)c1 | – | – | ? | – | – | –
CCc1ccc(NC(=O)NCCN2CCc3ccccc3C2)cc1 | ? | – | -69.0 | – | – | –
Cc1ccc2c(CC(=O)N(Cc3cccc(Cl)c3)C3CCS(=O)(=O)C3)coc2c1 (configuration not stated) | ? | – | · | – | · | –
Cc1cc2nc(C)n(CCCNC(=O)Nc3ccc(F)cc3)c2cc1C | 10µM | – | – | – | – | –
Cc1ccc(NC(=O)CN2CCN(c3ccccc3F)CC2)cc1F | – | – | · | – | · | –
CCc1nnc(NS(=O)(=O)c2ccc(Nc3ccc([N+](=O)[O-])c4nonc34)cc2)s1 | – | · | -63.5 | ? | – | –
COc1ccc(CNC(=O)c2cc3c(=O)[nH]c4ccccc4c3n2C)c(OC)c1 | – | – | · | – | · | –
CC(C)c1nn2c(=O)cc(COC(=O)c3ccc(NC(=O)c4cccs4)cc3)nc2s1 | – | – | · | – | · | –
Oc1ccccc1-c1nc2ccccc2nc1-c1ccccc1 | 11µM | · | – | – | – | –
Cc1cc[n+](-c2nc3ccccc3nc2[N-]S(=O)(=O)c2cccs2)cc1C | – | 8.9µM | – | – | – | –
O=C(NCc1ccccc1)C(CCc1ccccc1)n1c(=O)c(-c2ccccc2)nc2ccccc21 (configuration not stated) | ? | ? | -71 | – | · | –
SMILES | GLP-1R inv ag | ClpP mod | D3 antag | HEK293 tox | GLP-1R agonist | DRD3 agonist
COc1ccc([N+](=O)[O-])cc1C(=O)NC1CCN(Cc2ccccc2)CC1 | – | – | -99.6 | – | – | –
Fc1ccccc1N1CCN(C(c2ccccn2)c2nnnn2C2CCCCC2)CC1 (configuration not stated) | – | – | – | ? | – | –
COc1ccc(NC(=O)CSC2=Nc3ccccc3C3=NC(Cc4ccccc4)C(=O)N23)cc1 (configuration not stated) | – | – | · | – | · | –
Cc1cc(C)c(C)c(S(=O)(=O)N(C)C2CCN(C)CC2)c1C | ? | · | -77 | – | – | –
CCOc1ccc(/C=C/C(=O)Nc2ccc(OC)cc2[N+](=O)[O-])cc1 | – | 10µM | – | – | – | –
Cc1nn(C)cc1C(C)NC(=O)c1cc(COc2c(F)cccc2F)on1 (configuration not stated) | – | – | – | – | – | –
COc1ccc(-n2nnnc2C(c2cccs2)N2CCN(C/C=C/c3ccccc3)CC2)cc1 (configuration not stated) | ? | – | -60 | – | – | –
Cc1cccc(-c2nnc(NC(=O)c3cccs3)s2)c1 | – | – | ? | ? | – | –
Cc1ccc(NC(=O)CSc2nnc(-c3cc4occc4n3C)n2-c2ccccc2C)c(Cl)c1 | – | – | · | – | · | –
COc1ccc(NC(=O)c2ccc(C)cc2Cl)c([N+](=O)[O-])c1 | – | – | -62.8 | – | – | –
COc1ccc(S[C@@H](CCN2CC[C@H](C)CCC2=O)c2ccccc2)cc1 | 10µM | – | – | – | – | –
COCCN1CC(O)=C(c2nc3ccccc3c(=O)[nH]2)C1=N | – | ? | – | – | – | –
CCOC(=O)N1CCN(C(=O)CN(c2cc(C)ccc2OC)S(=O)(=O)c2ccc(C)cc2)CC1 | – | – | · | – | – | –
CCOC1=C2[C@H](c3ccc(Cl)cc3)N(S(=O)(=O)c3ccc(C)cc3)C[C@H]2n2c(=O)n(-c3ccccc3)c(=O)n2C1 | – | – | – | – | – | –
C[C@@H]1CN(C(=O)c2nc3ccc(Cl)cn3c2CN[C@H]2CCCCNC2=O)C[C@H](C)O1 | – | – | – | – | – | –
COCCN(Cc1ccccc1)C(=O)c1cccc(S(=O)(=O)N2CCN(c3ccccc3)CC2)c1 | 10µM | · | – | – | – | –
COc1ccc(-c2cc(=O)oc3c4c(ccc23)OCN(Cc2cccc(OC)c2)C4)cc1 | – | 31.6µM | · | – | · | –
COc1ccc(Cn2c(SCc3cc(C)ccc3C)nc3cc(OC)c(OC)cc3c2=N)cc1 | – | – | – | – | – | 44
CCc1cc2c(=O)[nH]c(-c3ccccn3)nc2s1 | ? | – | -68.3 | ? | – | –
CCOC(=O)N1CCN(S(=O)(=O)c2ccc(C(=O)N(CCCN(C)C)c3nc4ccc(OC)cc4s3)cc2)CC1 | ? | – | – | – | – | –
CC(C)c1ccc(S(=O)(=O)c2nnn3c2nc(N2CCCCC2)c2sccc23)cc1 | – | 25µM | · | – | · | –
COc1ccc(CCNC(=O)c2cc3c(=O)n(C)c4ccccc4c3s2)cc1OC | – | – | · | – | · | –
CCCC(=O)N1CCC1(C)C(=O)Nc1ccc(-n2cccc2)cc1 (configuration not stated) | – | – | – | – | – | –
COc1cc2c(cc1NC(=O)COC(=O)c1ccc(C(C)(C)C)cc1)oc1ccccc12 | – | · | – | – | – | –
CCC(=O)N1CCc2cc(S(=O)(=O)NC(Cc3ccccc3)C(=O)NCc3cccc(OC)c3)ccc21 (configuration not stated) | – | – | · | – | · | –
